Source: PubChem BioAssay (NCI)
Values joined by “and” are separate entries in the source; they are usually repeats but may differ in a detail not shown here. Identical values can stand only once. This is part of a sample that, as a whole, favours compounds with a hit. Of some 83,000 tested, about 20% had one in any assay.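 Negative percent growth values reflect cell death: -40 means 40% of the cells present at the start died, and -100 means all died.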 Active and inactive are the calls of the source. The calls were made as follows: active = growth percent below 10; inactive = the rest.

test system: MDA-MB-468 breast; test: NCI-60 one-dose screen, 48 h (100 = growth as untreated, 0 = no growth, -100 = all killed); settings: 10 µM unless noted

Row | Structure (SMILES) | growth
1 | O=C(NCCCNc1cc(-c2cn(-c3ccccc3)nc2-c2cccc(O)c2)ccn1)c1cccc(O)c1 | 29.3% (inactive)
2 | CC1(C)CC(=O)CC2(C1)N=C(N)Nc1nc3ccccc3n12 (stereo not drawn) | 107% (inactive)
3 | COC(=O)/C=C/c1cc(O)c2c(c1)C(C(=O)OC)C(c1ccc(O)c(O)c1)O2 (stereo not drawn) | 27.3% (inactive) and 17.6% (inactive)
